Rows were chosen to be rich in hits. Some 12% of all compounds tested hit in one or more screens of this group.
Sm TGR inh = blocks Schistosoma mansoni thioredoxin glutathione reductase; purified TGR, DTNB reduction, TNB absorbance 405 nm; Potency, µM (highest dose often 114 µM), inactives show top-dose activity change, negative = inhibition, hits mostly inhibitors; 3% of 360,000 active; note: % is set by controls: 0 for no effect and ±100 for the full control effect; nearly all actives have a fitted effect of over 60% in size
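First, TGR (20 nM dispensed) and NADPH were mixed with compound. Second, a 15 min room-temperature incubation followed. Third, further NADPH and then DTNB were added to start the reaction. Finally, TNB absorbance was monitored kinetically.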
Pf growth 48h = P. falciparum growth inhibition at 48 hours (one generation) | 5.9% of 310,000 active | P. falciparum luciferase growth in erythrocytes, 48 h | Potency, µM (highest dose often 28.7 µM), for inactives: at the highest dose activity change, negative = inhibition, hits mostly inhibitors | AID 504832; note: % is set by controls: 0 for no effect and ±100 for the full control effect
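Cell-based growth assay: transgenic P. falciparum expressing firefly luciferase, cultured in red cells within RPMI 1640 containing 0.5% w/v Albumax, 24 mM bicarbonate and gentamycin. A drop in luciferase activity indicates inhibition.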
AmpC detergent = blocks E. coli AmpC beta-lactamase in detergent assay; AmpC hydrolysis of nitrocefin, absorbance 480 nm, 0.01% Triton; Potency, µM (titrated, usually from 114 µM), for inactives: at the highest dose activity change, negative = inhibition, hits mostly inhibitors; 0.041% of 370,000 active;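 note: 0% = no-compound wells and -100% = no-enzyme wells; nearly all actives have a fitted effect of over 25% in size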
Target sequence (P00811 whole entry, looked up): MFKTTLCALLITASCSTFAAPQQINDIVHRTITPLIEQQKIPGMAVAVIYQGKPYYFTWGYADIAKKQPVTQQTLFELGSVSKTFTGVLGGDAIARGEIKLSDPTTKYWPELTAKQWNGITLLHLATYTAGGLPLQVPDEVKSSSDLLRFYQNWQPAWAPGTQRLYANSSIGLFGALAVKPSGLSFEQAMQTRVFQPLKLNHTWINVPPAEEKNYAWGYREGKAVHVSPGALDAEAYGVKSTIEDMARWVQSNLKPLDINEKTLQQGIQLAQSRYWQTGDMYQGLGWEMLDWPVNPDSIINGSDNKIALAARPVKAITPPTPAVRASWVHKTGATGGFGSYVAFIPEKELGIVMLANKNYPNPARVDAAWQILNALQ
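AmpC (5.3 nM in the dispensed reagent) in 20 mM phosphate pH 7.0 with 0.01% (detergent screen) or 0.0001% Triton X-100 was preincubated with compounds for 15 min at room temperature. Nitrocefin was then added from an 800 uM solution, and hydrolysis was followed at 480 nm.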
SARS PLpro yeast = SARS-CoV PLP inhibition in yeast; 0.19% of 330,000 active; AID 485353; Potency, µM (top dose mostly 32.9 µM), inactives show at the top dose activity, positive = growth rescue, most hits filed as activators; S. cerevisiae expressing SARS-CoV PLpro, growth rescue; calls by dose curve; note: 0% is about no effect; nearly all actives have a fitted effect of over 55% in size
Pf growth 96h = P. falciparum growth inhibition at 96 hours; Potency, µM (highest dose often 28.7 µM), without a hit: at the top dose activity change, negative = inhibition, actives largely listed as inhibitors; P. falciparum luciferase reporter growth, 96 h; 6.9% of 320,000 active; note: % is set by controls: 0 for no effect and ±100 for the full control effect
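Two parasite generations (96 h, 37 C, 5% CO2) of compound exposure in infected erythrocytes (0.05% parasitemia, 2% hematocrit). Luciferase-reporter P. falciparum; decreased luminescence indicates inhibited growth, aimed at apicoplast-acting delayed death.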
AmpC no deterg = AmpC beta-lactamase inhibition without detergent; AmpC nitrocefin hydrolysis, absorbance 480 nm, 0.0001% Triton; P00811; Potency, µM (doses to about 57.1 µM), without a hit: at the highest dose activity change, negative = inhibition, most hits filed as inhibitors; 0.52% of 330,000 active;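 note: plate controls were no compound for no effect and no enzyme for full effect; nearly all actives have a fitted effect of over 20% in size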
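AmpC (5.3 nM in the dispensed reagent) in 20 mM phosphate pH 7.0 with 0.01% (detergent screen) or 0.0001% Triton X-100 was preincubated with compounds for 15 min at room temperature. Nitrocefin was then added from an 800 uM solution, and hydrolysis was followed at 480 nm.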
Starred values were filed as active, the others as inactive; ? = inconclusive; · = not tested or not shown. Unless noted, calls come from the whole dose curve; as a rule, active = well fitted curve in the direction sought with a large enough effect; inconclusive = small, poorly fitted or top-dose-only effect, or another doubt; inactive = no such curve, though single readings can be large; an effect the other way counts as inactive or inconclusive. Potency is the fitted concentration of half-maximal effect.

SMILES | Sm TGR inh | Pf growth 48h | AmpC detergent | SARS PLpro yeast | Pf growth 96h | AmpC no deterg
Cc1ccc(-c2nnn3c2nc(NCc2ccc4c(c2)OCO4)c2ccccc23)cc1 | -3% | · | 8% | · | · | ·
CCCCc1nnc(NC(=O)Cc2ccc(S(=O)(=O)N3CCOCC3)s2)s1 | -21% | 10µM* | -5% | 3% | ? | -33%
COc1cccc(CNn2c(-c3cccc(C)c3)nc3ccccc3c2=O)c1 | -11% | · | -2% | -18% | 9.3µM* | 3%
Cn1c(/N=C/c2c(O)ccc3ccccc23)nc2ccccc21 | 10µM* | -16% | 5% | ? | -3% | -25%
COC(=O)c1cccc(Nc2nc(-c3cccnc3)nc3ccccc23)c1 | -6% | ? | -5% | -1% | ? | ?
CN(C(=O)c1ccncc1)C1CCCN(Cc2ccccc2F)C1 (stereo unspecified) | -11% | 91% | 0% | -7% | ? | 63%
CCOC(=O)Cc1csc(Nc2c(C)n(C)n(-c3ccccc3)c2=O)n1 | -17% | 0% | ? | 2% | -11% | -6%
Cc1ccc(OC(C)C(=O)Nc2cc(C)on2)cc1 (stereo unspecified) | -29% | 15% | -8% | 0% | 4.7µM* | 13%
O=C(Nc1ccccc1)Oc1ccc[nH]c1=O | 50µM* | 16% | -4% | -2% | 42% | -8%
CN(C)S(=O)(=O)N1CCC(Oc2ccc(C(=O)N3CCCCCCC3)cc2)CC1 | -3% | ? | 6% | 8% | -19% | 160%
Cc1c(Nc2nc(-c3ccc(Cl)cc3)cs2)c(=O)n(-c2ccccc2)n1C | -7% | 0% | ? | ? | 13µM* | -4%
Cc1nc2nc(SCC(=O)N(C)Cc3ccccc3)nn2c(C)c1Cc1ccccc1Cl | 5% | · | 7% | · | · | ·
O=C(COc1ccc(Br)cc1Br)NNC(=O)c1cccs1 | -8% | 42% | -4% | -5% | 1% | -42%
COCCN1C(=O)/C(=C/c2ccc(OCc3ccc(C(=O)O)cc3)c(OC)c2)SC1=Nc1ccccc1 | 7% | 12µM* | -1% | -30% | 8.3µM* | 111%
COC(=O)C1=C(C)NC(=S)NC1c1ccc(-c2ccccc2C(=O)OC)o1 (stereo unspecified) | ? | ? | 9% | 1% | ? | -36%
O=C(CCn1c(=O)oc2ccccc21)N1CCN(c2ccccc2F)CC1 | -1% | 8% | 1% | -4% | ? | 15%
CNC(=O)c1ccc(-c2sc3nc(N4CCOCC4)c4c(c3c2N)CCCC4)o1 | -27% | 12µM* | ? | -9% | ? | 126%
Cc1cc(C)n2nc(S(=O)(=O)N(CC(C)C)CC(C)C)nc2n1 | 2% | 0% | ? | -4% | 24% | 10µM*
O=C1CC(=O)N(CCNc2ncc(C(F)(F)F)cc2Cl)C(=O)N1 | -21% | 32% | ? | 16% | 92% | 6%
CCCC12CN(C(=O)c3ccc([N+](=O)[O-])cc3)CC(C)(CN(C(=O)c3ccc([N+](=O)[O-])cc3)C1)C2=O | 2% | 12µM* | -5% | 1% | 10µM* | 13%
Cc1ccc(/C=C2/NC(=O)N(Cc3ccc(Br)cc3)C2=O)o1 | 50µM* | -17% | -6% | -53% | -25% | 2.5µM*
Cc1ccc(NC(=O)CCN2C(=O)c3ccccc3Sc3ncccc32)c(Cl)c1 | 11% | · | -13% | · | · | ·
Cc1ccccc1CCN(C(=O)Cn1nnc2ccccc21)C(C(=O)NC(C)(C)C)c1ccsc1 (stereo unspecified) | 0% | ? | 5% | -7% | 1.2µM* | -17%
Cc1ccc(N2CCN(C(=O)c3cc(S(=O)(=O)N4CCCCC4)c[nH]3)CC2)c(C)c1 | 7% | · | 20% | · | · | ·
CCN(c1ccccc1)S(=O)(=O)c1ccc(C(=O)N(CCCN(C)C)c2nc3cc4c(cc3s2)OCO4)cc1 | -6% | -59% | 16% | ? | -8% | 270%
SMILES | Sm TGR inh | Pf growth 48h | AmpC detergent | SARS PLpro yeast | Pf growth 96h | AmpC no deterg
Cc1c(Cl)cccc1NC(=O)c1ccc2nc(C(C)C)oc2c1 | -8% | · | 6% | · | · | ·
O=C(COC(=O)c1nc(Cl)c(Cl)c(Cl)c1Cl)NCc1ccccc1 | 4µM* | -2% | -21% | 7% | 28% | -24%
Cc1ccc(C)c(S(=O)(=O)N2CCN(c3nc(-c4cccnc4)nc4ccccc34)CC2)c1 | -2% | 3.3µM* | 8% | 6% | ? | -15%
CC(C)CCNC(=O)c1ccc2c(c1)N(Cc1ccccc1F)C(=O)c1ccccc1S2(=O)=O | 4% | · | 1% | · | · | ·
Cc1ccc(-n2c(Cc3cccn3C)nnc2SCC(=O)N2CCN(c3ccccc3)CC2)cc1 | 40µM* | ? | ? | -8% | -16% | 151%
CC1(c2ccc(OCC#N)cc2)C=C(c2ccc(OCC#N)cc2)n2nc(C(F)(F)F)nc2N1 (stereo unspecified) | -9% | 9.3µM* | -6% | -19% | 7.4µM* | ?
COc1ccc(CN(C)c2nc(-c3cccnc3)nc3ccccc23)cc1OC | 2% | 16% | -5% | -1% | 19% | -13%
Cc1cc(OC(C)C(=O)Nc2cccnc2)ccc1Cl (stereo unspecified) | -1% | ? | ? | ? | 9% | 1%
Cc1c(-c2ccncc2)oc2ccc(Br)cc2c1=O | 7% | 9.3µM* | 2% | -1% | ? | -9%
N#CCC(=O)Nc1ccc(C(=O)OCC(=O)NCCCc2ccccc2)cc1 | 11% | -79% | -4% | 2% | 1.2µM* | ?
CCCNC(=O)Cc1ncn[nH]1 | 1% | 39% | 5% | -4% | · | -4%
COc1ccccc1/C=N/NC(=O)c1ccccc1Cl | 19% | -4% | 5% | 0% | 0% | -26%
Cc1ccccc1-c1noc(-c2ccc(N3CCN(C)CC3)c([N+](=O)[O-])c2)n1 | 0% | · | 1% | · | · | ·
CC(C)CCOP(=O)(c1ccccc1)c1ccccc1 | 6% | 15µM* | -8% | 12% | ? | 14%
Cc1ccc(CNC(=O)c2cc(C3CC3)nc3c2c(C)nn3-c2cccc(Cl)c2C)cc1 | 8% | · | 22% | · | · | ·
O=C(/C=C/c1ccco1)NC1CCCC1 | 4.5µM* | -4% | -4% | 1% | ? | -20%
